CHT PAM = human CHT allosteric activation; CHT-expressing cells, membrane potential dye, choline EC20; stronger effect = higher value; LV-AA mutant CHT in HEK293 cells; B-score at 10 µM; hit rate 0.49% among 310,000; Q9GZV3;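 active = initial fluorescence not abnormally high and integrated response B-score, plate-corrected, over 3 SD above library mean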
CHT block = inhibitors of human choline transporter CHT; B-score at 10 µM; CHT-expressing cells, membrane potential dye, choline response; stronger effect = lower value; hit rate 0.86% among 310,000;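 active = B-score over 3 SD under the library average, and starting fluorescence ratio not unusually high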;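 note: choline stimulus applied at its EC90 after an EC20 pre-addition; B-score computed on integrated fluorescence ratio after choline addition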
GPR7 antag = antagonists of human GPR7 (neuropeptides B/W receptor 1); P48145; GPR7-expressing cells, fluorescence antagonist assay; inhibition, % at 4.4 µM; hit rate 1.1% among 290,000; AID 1861; in the data active = inhibition above about 16%, passing the limit was not always enough;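 note: cells stimulated with the agonist NPW; 0% = agonist with vehicle and 100% = vehicle without agonist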
ANO1 block = blocks the mouse calcium-activated chloride channel TMEM16A. hit rate 1.2% among 310,000. normalized B-score (activity score, 25-100; higher = stronger inhibition) at 10 µM. HEK293 TMEM16A/YFP iodide influx fluorescence, ionomycin;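 active = ratio plate-corrected score three or more library SD toward inhibition, starting fluorescence score within five deviations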;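 note: score derived from kinetic fluorescence span divided by baseline fluorescence per well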
Target sequence (Q8BHY3 whole entry, looked up): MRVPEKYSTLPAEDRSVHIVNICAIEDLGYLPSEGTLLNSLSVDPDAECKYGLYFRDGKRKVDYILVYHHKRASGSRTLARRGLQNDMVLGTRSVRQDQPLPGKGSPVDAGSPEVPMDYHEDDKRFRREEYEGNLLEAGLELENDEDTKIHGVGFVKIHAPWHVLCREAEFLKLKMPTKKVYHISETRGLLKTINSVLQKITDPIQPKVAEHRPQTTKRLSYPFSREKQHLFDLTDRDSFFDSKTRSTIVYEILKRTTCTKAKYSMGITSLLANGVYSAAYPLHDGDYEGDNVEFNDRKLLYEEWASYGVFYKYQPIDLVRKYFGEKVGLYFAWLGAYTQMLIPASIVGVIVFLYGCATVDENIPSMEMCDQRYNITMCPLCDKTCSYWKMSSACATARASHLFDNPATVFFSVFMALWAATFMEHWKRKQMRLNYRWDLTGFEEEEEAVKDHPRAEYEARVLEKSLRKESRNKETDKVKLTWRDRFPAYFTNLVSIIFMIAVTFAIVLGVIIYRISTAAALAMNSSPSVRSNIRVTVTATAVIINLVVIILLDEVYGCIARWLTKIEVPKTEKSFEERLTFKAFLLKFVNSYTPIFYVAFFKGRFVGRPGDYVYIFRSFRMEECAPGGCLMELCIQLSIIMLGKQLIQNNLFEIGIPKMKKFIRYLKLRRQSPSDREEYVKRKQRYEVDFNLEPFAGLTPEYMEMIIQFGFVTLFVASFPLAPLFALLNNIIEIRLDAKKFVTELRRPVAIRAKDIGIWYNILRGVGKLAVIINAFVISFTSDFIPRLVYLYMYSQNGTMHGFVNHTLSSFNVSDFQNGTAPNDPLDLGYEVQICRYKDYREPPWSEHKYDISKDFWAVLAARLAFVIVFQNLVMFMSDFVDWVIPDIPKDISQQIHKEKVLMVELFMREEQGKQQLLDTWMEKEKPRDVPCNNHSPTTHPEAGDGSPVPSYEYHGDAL
TMEM16A act = mouse TMEM16A channel activation, primary screen; Q8BHY3; HEK293 TMEM16A/YFP-H148Q/I152L, iodide quench fluorescence; stronger effect = lower value; AID 623877; hit rate 0.3% among 340,000; B-score at 10 µM;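 active = fluorescence-ratio B-score plate-corrected deviation score at least 3 library SD below zero, with starting fluorescence score within 5 deviations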;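 note: channel opened by trigger with iodide after compound preincubation; score built on the fluorescence ratio of max minus min over baseline; more negative score means more quench and so TMEM16A activation or potentiation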
Kir21 inh = Kir2.1 (mouse) channel inhibition; B-score at 10 µM; HEK293-Kir2.1, FluxOR thallium flux fluorescence; stronger effect = lower value; hit rate 0.85% among 310,000; P35561;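 active = fluorescence ratio B-score at or below minus 3 SD of library scores, with starting-brightness B-score within 2 SD, cut at about -4.2 in these data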;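 note: channel flux triggered by added potassium and thallium sulfate stimulus; B-score of peak minus minimum fluorescence over baseline after thallium stimulus; more negative B-score means stronger Kir2.1 block with less thallium influx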
An asterisk follows results filed as active; i = inactive; nt = no result shown. Shown are actives, neighbours in structure and some others; about 3.7% of the full set was active somewhere.

SMILES	CHT PAM	CHT block	GPR7 antag	ANO1 block	TMEM16A act	Kir21 inh
O=C(COc1ccc(/C=N/NC(=O)c2ccccc2)cc1)Nc1ccc([N+](=O)[O-])cc1	i	i	-2	i	i	-1.1
CCN(CC)S(=O)(=O)c1ccc(Cl)c(C(=O)Nc2cc(C)nn2-c2ccccc2C(F)(F)F)c1	i	i	-9	i	nt	-0.18
CCn1c(=O)c(=O)[nH]c2cc(C(=O)NC3CC3)ccc21	i	i	-9	i	i	-2.5
Nc1ccc(-c2nc3ccc([N+](=O)[O-])cc3[nH]2)cc1	i	i	20*	i	i	1.1
O=C1CC(c2cccc([N+](=O)[O-])c2)c2ccc3ccccc3c2N1 (stereo not drawn)	i	i	13	25*	i	1
Cc1ccc2c(c1)N(CC(=O)NCCCN1C(C)CCCC1C)C(=O)c1cccnc1O2 (stereo not drawn)	i	i	-5	i	i	-0.03
COc1ccc(C(=O)C2CCCN(C/C=C/c3ccccc3OC)C2)c(OC)c1 (stereo not drawn)	i	i	-1	i	-5.1*	-2.7
Cc1cc(-c2ccc(/C=N/n3cnnc3)o2)c(C)c([N+](=O)[O-])c1	11*	i	-16	i	i	-0.41
O=C1ON=C(c2ccccc2)/C1=C/c1ccc(O)cc1	i	i	-9	i	i	-6.8*
CC(=O)Nc1cccc(-c2cc(-c3c(Cl)cccc3Cl)no2)c1	i	i	-11	i	i	-0.08
O=C1OC[C@H](Cc2ccc3c(c2)OCO3)/C1=C\c1ccc2c(c1)OCO2	i	i	nt	25*	i	0.33
CCOC(=O)N1CCN(C(=O)c2ccc(CS(=O)c3ccccc3)o2)CC1 (stereo not drawn)	i	i	-14	i	i	-0.22
O=C(CSc1ncnc2sc3c(c12)CCCC3)c1ccccc1	i	i	1	i	-5*	-1.2
CCOC(=O)Nc1ccc2c(c1)N(C(=O)CN(C)C)c1ccccc1CC2	i	i	-10	100*	i	0.39
COc1cc(CNc2ncn[nH]2)ccc1OCc1cccc(C)c1	i	i	-7	i	i	0.62
COc1ccc(CNc2ccc(-c3ccccc3OC)nn2)cc1	i	i	13	i	i	-0.67
COc1ccccc1NC(=O)CSc1nncs1	nt	nt	nt	nt	i	nt
Nc1nsc2ccccc12	i	i	1	i	i	-5.1*
CCN(Cc1nc2ccccc2c(=O)[nH]1)C(=O)c1ccc(C)c(NC(=O)c2ccco2)c1	nt	nt	nt	nt	i	nt
Cc1ccc2nc(-c3ccc(NC(=S)NC4CC(C)(C)NC(C)(C)C4)cc3)sc2c1	i	i	52*	i	i	-5.1*
COc1ccc(Nc2nc(N)c3ccccc3n2)c(OC)c1	i	i	-7	i	i	-5.1*
CN1C(=O)/C(=C\c2ccc(OC(=O)c3ccco3)cc2)SC1=S	i	i	-6	i	i	-0.48
Cc1ccc(C2(c3ccc(C)cc3)CC2C(=O)Nc2ccc([N+](=O)[O-])cc2O)cc1 (stereo not drawn)	i	i	16	100*	i	0.68
COC(=O)[C@]1(Cc2ccccc2)N[C@H](c2ccc(-c3cccc(Cl)c3)cc2)[C@@H]2C(=O)N(C)C(=O)[C@@H]21	i	i	nt	i	i	-1.5
c1ccc(CN2C3=NCCN3c3ccccc32)cc1	i	i	3	i	i	-1.4
SMILES	CHT PAM	CHT block	GPR7 antag	ANO1 block	TMEM16A act	Kir21 inh
CCCc1cc(NCCCn2ccnc2)n2nc(C)c(-c3ccccc3)c2n1	i	-7.1*	-8	i	i	-5.8
O=[N+]([O-])c1ccc(NCCNS(=O)(=O)c2ccccc2)c(C(F)(F)F)c1	i	i	6	i	i	-5.8*
CCc1ccc(CNCc2ccc(F)cc2)cc1	i	i	-19	i	i	-6.9*
CCc1nc(SCC(=O)c2ccc3c(c2)OCCO3)c2ccccc2n1	i	i	-4	i	i	-1
CC1CC(C)CN(S(=O)(=O)N2CCC(C(=O)NCCc3ccccc3)CC2)C1 (stereo not drawn)	i	i	9	i	i	1.1
O=C(Nc1ccccn1)C1CCN(c2ncnc3c2nc2n3CCCCC2)CC1	i	i	-4	i	i	-0.02
Cc1ccc(CN2CCN(Cc3ccccc3C(F)(F)F)CC2)cc1	i	i	-8	i	i	-4.5*
Cc1ccc(NC(=O)/C=C/c2ccco2)cc1S(=O)(=O)N1CCCCCC1	i	i	nt	25*	i	-0.02
c1ccc(COc2ccc(OCCCCN3CCCC3)cc2)cc1	i	i	-1	i	i	-0.41
COc1ccc(-c2nnc(Nc3ccc(CC(N)=O)cc3)c3ccccc23)cc1	i	i	-2	i	i	1.7
COc1ccc(O)c(-c2cn[nH]c2-c2cccs2)c1	i	i	20*	i	i	-2.1
O=C(/C=C/c1ccccc1F)c1cccc([N+](=O)[O-])c1	i	i	1	i	i	-5.5*
COC(=O)c1ccc(OCC(O)CNCC(c2ccc(OC)cc2)N(C)C)c(OC)c1 (stereo not drawn)	i	i	-10	i	i	-0.63
CCOC(=O)N1CCC2(CC1)CC(=O)c1cc(O)ccc1O2	i	i	18*	i	i	-1
c1ccc(CNC2CC3CCC2C3)cc1 (stereo not drawn)	nt	nt	nt	nt	i	nt
CC1(C)CC(=O)C=C(c2cccc(Br)c2)C1	nt	nt	nt	nt	i	nt
CCn1c(SCC(=O)N/N=C/c2c[nH]c3ccccc23)nnc1-c1ccc(C(C)(C)C)cc1	i	i	-9	25*	i	-2.4
O=S(=O)(NC1CCCCC1N1CCN(c2ccccc2F)CC1)c1ccc(Cl)cc1 (stereo not drawn)	i	i	-5	i	-40*	-3.3
CC(C)Cc1nc2ccccc2n1CCc1ccccc1	i	i	-4	i	i	-6.5*
O=C(Cc1ccc(Cl)cc1)Nc1ncc([N+](=O)[O-])s1	nt	nt	8	nt	-42*	2.9
CCOCCCNCC(=O)NC1(C)C2CCC(C2)C1(C)C (stereo not drawn)	i	i	4	i	i	0.03
S=C(NCCSCc1c(Cl)cccc1Cl)Nc1ccccc1	i	i	-18	100*	i	-5.1*
COc1ccc(C2CC3(CC(C)(C)NC(SC)=N3)Oc3cc(O)cc(C)c32)cc1 (stereo not drawn)	i	i	8	i	i	-5.3*
O=C(c1ccccc1)c1ccc(OCC(O)CNCc2ccc(Cl)cc2)cc1 (stereo not drawn)	i	i	22	i	i	-4.7*
CN(c1ccccc1)c1ccc(/C=C/[N+](=O)[O-])cc1	i	i	12	i	i	-11*

Source: PubChem BioAssay (several laboratories)
